# Data taken from PubChem BioAssay.
# Results filed as inconclusive are left out. Calls of active or inactive are those of the source.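 Rule for the calls, unless noted: active = normalized viability below 100% at a tested concentration; inactive = the rest.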
# What was measured:
# [1] = viability loss in pontine glioma line – cell-based, SU-DIPG-XIII, MIPE4.0, CellTiter-Glo, qHTS, dose response (AID 1347061; cut-off not given, nearly all actives have AC50 up to about 37 µM;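 note: cells exposed to compound for 48 hours before readout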); conditions: CellTiter-Glo ATP luminescence
# [2] = viability loss in pontine glioma line – cell-based, JHH-DIPG-1, MIPE4.0, CellTiter-Glo, qHTS, dose response (AID 1347062; cut-off not given, nearly all actives have AC50 up to about 27 µM;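 for AC50: cells exposed to compound for two days before readout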); conditions: JHH-DIPG-1 viability, CellTiter-Glo ATP luminescence
# [3] = viability loss in pontine glioma line – cell-based, SU-DIPG-IV, MIPE4.0, CellTiter-Glo, qHTS, dose response (AID 1347063; cut-off not given, nearly all actives have AC50 up to about 30 µM;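 note: compound exposure lasted 48 hours before the viability readout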); conditions: CellTiter-Glo ATP luminescence
# [4] = growth inhibition of DIPG cells – cell-based, MIPE4.0 library, CellTiter-Glo luminescence, qHTS (AID 1347066; cut-off not given, nearly all actives have AC50 up to about 30 µM;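 note: cells exposed to compound for 48 hours before readout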); conditions: SU-DIPG-VI viability, CellTiter-Glo ATP luminescence
# [5] = viability loss in pontine glioma line – cell-based, SU-DIPG-XXV, MIPE5.0, CellTiter-Glo, qHTS, dose response (AID 1347065; cut-off not given, nearly all actives have AC50 up to about 26 µM;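 note: cells exposed to compound for 48 hours before ATP readout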); conditions: CellTiter-Glo ATP luminescence
# [6] = JHH-DIPG-1 glioma cell viability, MIPE5.0 library, CellTiter-Glo luminescence, qHTS (AID 1347067; cut-off not given, nearly all actives have AC50 up to about 26 µM;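 note: cells exposed to compound for 48 hours before readout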); conditions: JHH-DIPG-1 glioma viability, CellTiter-Glo ATP luminescence
# [7] = growth inhibition of DIPG cells – cell-based, MIPE5.0 library, qHTS (AID 1347068; cut-off not given, nearly all actives have IC50 up to about 30 µM); conditions: SU-DIPG-XXV viability
# [8] = viability loss with induced miR-34 in A549 – imaging, A549 dox-inducible miR-34, nuclei and caspase counts, primary screen (AID 1347080;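 active = compounds whose cell count with miR-34 switched on is under 0.7 times the count with it off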); conditions: A549 miR-34 inducible, Hoechst nuclei count, 48 h
# [9] = MELAS cybrid and Rieske KO viability enhancers – cell-based, MELAS cybrids, Rieske KO mouse fibroblasts, CellTiter-Glo, primary screen (AID 1508586;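 active = mean z-score across replicates of 1.96 or higher in either the MELAS or the Rieske mutant cell line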;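 note: z relative to plate mean and SD of compound and empty wells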); conditions: low glucose
# [10] = drug combination growth inhibition, ovarian cancer – cell-based, oncology-focused library, rucaparib conditional, profiling panel (AID 1508598); conditions: patient-derived ovarian cancer cells, CellTiter-Glo viability, 144 h, stronger effect = lower value
compound,measurement,setting,value
NC1CCC(Nc2nc(Nc3ccc(C(=O)N4CCCCC4)cc3)c3ncn(-c4cccc(F)c4)c3n2)CC1 (centres undefined),outcome,[1],inactive
same,outcome,[2],inactive
same,outcome,[3],inactive
same,outcome,[4],inactive
CO/N=C(/C(=O)N[C@@H]1C(=O)N2C(C(=O)O)=C(Cn3ccc(=N)n3CCO)CS[C@H]12)c1csc(N)n1,outcome,[1],inactive
same,outcome,[2],inactive
same,outcome,[3],inactive
same,outcome,[4],inactive
CC(=O)N1CCN(c2ccc(OCc3nn(C)c(C)c3-c3cccc4c(CCCOc5cccc6ccccc56)c(C(=O)O)n(Cc5cccnc5)c34)cc2)CC1,AC50,[1],9.35 µM (active)
same,AC50,[2],1.66 µM (active)
same,AC50,[3],1.66 µM (active)
same,AC50,[4],1.48 µM (active)
OC[C@H]1O[C@@H](OCCc2ccc(O)cc2)[C@H](O)[C@@H](O)[C@@H]1O,outcome,[1],inactive
same,outcome,[2],inactive
same,outcome,[3],inactive
same,outcome,[4],inactive
CC1COC2(CCN(c3nc(=O)c4cc(C(F)(F)F)cc([N+](=O)[O-])c4s3)CC2)O1 (centres undefined),outcome,[1],inactive
same,outcome,[2],inactive
same,outcome,[3],inactive
same,outcome,[5],inactive
same,outcome,[4],inactive
same,outcome,[6],inactive
same,outcome,[7],inactive
same,fold change,"[8]; stronger effect = lower value, cell number ratio, induced over uninduced",0.872 (inactive)
same,fold change,[8]; measured here: relative caspase fold change +Dox/-Dox,0.894
same,cell count,"[8]; measured here: total cells with miR-34 induction, stronger effect = lower value",6990
same,cell count,[8]; measured here: total cells without miR-34 induction,8010
same,z-score,"[9]; MELAS cybrid survival, CellTiter-Glo 48 h, stronger effect = higher value",-0.641 (inactive)
same,z-score,"[9]; Rieske KO mouse fibroblast survival, CellTiter-Glo 72 h",-0.174
same,viability,"[10]; at 0.000305 µM, OCI-C5x cells, with rucaparib 10 µM, 100% = cells with rucaparib alone",115% (inactive)
same,viability,"[10]; at 0.000305 µM, OCI-C5x cells, without rucaparib",107% (inactive)
same,viability,"[10]; at 0.000305 µM, OCI-P5x cells, with rucaparib 20 µM, 100% = cells with rucaparib alone",99.5% (active)
same,viability,"[10]; at 0.000305 µM, OCI-P5x cells, without rucaparib",95.5% (active)
same,viability,"[10]; at 0.00122 µM, OCI-C5x cells, with rucaparib 10 µM, 100% = cells with rucaparib alone",134% (inactive)
same,viability,"[10]; at 0.00122 µM, OCI-C5x cells, without rucaparib",116% (inactive)
same,viability,"[10]; at 0.00122 µM, OCI-P5x cells, with rucaparib 20 µM, 100% = cells with rucaparib alone",105% (inactive)
same,viability,"[10]; at 0.00122 µM, OCI-P5x cells, without rucaparib",94.9% (active)
same,viability,"[10]; at 0.00488 µM, OCI-C5x cells, with rucaparib 10 µM, 100% = cells with rucaparib alone",129% (inactive)
same,viability,"[10]; at 0.00488 µM, OCI-C5x cells, without rucaparib",119% (inactive)
same,viability,"[10]; at 0.00488 µM, OCI-P5x cells, with rucaparib 20 µM, 100% = cells with rucaparib alone",102% (inactive)
same,viability,"[10]; at 0.00488 µM, OCI-P5x cells, without rucaparib",104% (inactive)
same,viability,"[10]; at 0.0195 µM, OCI-C5x cells, with rucaparib 10 µM, 100% = cells with rucaparib alone",126% (inactive)
same,viability,"[10]; at 0.0195 µM, OCI-C5x cells, without rucaparib",112% (inactive)
same,viability,"[10]; at 0.0195 µM, OCI-P5x cells, with rucaparib 20 µM, 100% = cells with rucaparib alone",105% (inactive)
same,viability,"[10]; at 0.0195 µM, OCI-P5x cells, without rucaparib",106% (inactive)
same,viability,"[10]; at 0.0781 µM, OCI-C5x cells, with rucaparib 10 µM, 100% = cells with rucaparib alone",118% (inactive)
same,viability,"[10]; at 0.0781 µM, OCI-C5x cells, without rucaparib",116% (inactive)
same,viability,"[10]; at 0.0781 µM, OCI-P5x cells, with rucaparib 20 µM, 100% = cells with rucaparib alone",107% (inactive)
same,viability,"[10]; at 0.0781 µM, OCI-P5x cells, without rucaparib",103% (inactive)
same,viability,"[10]; at 0.313 µM, OCI-C5x cells, with rucaparib 10 µM, 100% = cells with rucaparib alone",121% (inactive)
same,viability,"[10]; at 0.313 µM, OCI-C5x cells, without rucaparib",118% (inactive)
same,viability,"[10]; at 0.313 µM, OCI-P5x cells, with rucaparib 20 µM, 100% = cells with rucaparib alone",111% (inactive)
same,viability,"[10]; at 0.313 µM, OCI-P5x cells, without rucaparib",108% (inactive)
same,viability,"[10]; at 1.25 µM, OCI-C5x cells, with rucaparib 10 µM, 100% = cells with rucaparib alone",115% (inactive)
same,viability,"[10]; at 1.25 µM, OCI-C5x cells, without rucaparib",130% (inactive)
same,viability,"[10]; at 1.25 µM, OCI-P5x cells, with rucaparib 20 µM, 100% = cells with rucaparib alone",102% (inactive)
same,viability,"[10]; at 1.25 µM, OCI-P5x cells, without rucaparib",108% (inactive)
same,viability,"[10]; at 5 µM, OCI-C5x cells, with rucaparib 10 µM, 100% = cells with rucaparib alone",122% (inactive)
same,viability,"[10]; at 5 µM, OCI-C5x cells, without rucaparib",121% (inactive)
same,viability,"[10]; at 5 µM, OCI-P5x cells, with rucaparib 20 µM, 100% = cells with rucaparib alone",108% (inactive)
same,viability,"[10]; at 5 µM, OCI-P5x cells, without rucaparib",105% (inactive)
CC(NCc1ccc2c(c1)nc(NC(=O)c1ccc(-c3cn[nH]c3)s1)n2CC(C)(C)O)C(C)(C)C (centres undefined),AC50,[1],3.32 µM (active)
same,AC50,[2],0.332 µM (active)
same,AC50,[3],0.833 µM (active)
same,AC50,[4],5.9 µM (active)
O=C(C=CC#Cc1cccc(NS(=O)(=O)c2ccccc2)c1)NO,AC50,[1],14.8 µM (active)
same,AC50,[2],9.35 µM (active)
same,AC50,[3],4.18 µM (active)
same,AC50,[4],18.7 µM (active)
CN(C)CCCNC(=O)c1ccc(-c2cc(O)c3ncccc3c2)cc1,outcome,[1],inactive
same,outcome,[2],inactive
same,outcome,[3],inactive
same,outcome,[5],inactive
same,outcome,[6],inactive
